Screening results: PubChem, National Center for Advancing Translational Sciences (NCATS)
D2 ag-1 – agonists of human D2 dopamine receptor; P14416; HEK293 T-REx D2 cells, calcium flux agonist mode; activation, % at 2 µM; 0.53% of 340,000 active; AID 485358;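 active means activation over 3 SD above normal in the single-dose calcium agonist read, cut at about 30% in these data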
Target sequence (P14416 whole entry, looked up): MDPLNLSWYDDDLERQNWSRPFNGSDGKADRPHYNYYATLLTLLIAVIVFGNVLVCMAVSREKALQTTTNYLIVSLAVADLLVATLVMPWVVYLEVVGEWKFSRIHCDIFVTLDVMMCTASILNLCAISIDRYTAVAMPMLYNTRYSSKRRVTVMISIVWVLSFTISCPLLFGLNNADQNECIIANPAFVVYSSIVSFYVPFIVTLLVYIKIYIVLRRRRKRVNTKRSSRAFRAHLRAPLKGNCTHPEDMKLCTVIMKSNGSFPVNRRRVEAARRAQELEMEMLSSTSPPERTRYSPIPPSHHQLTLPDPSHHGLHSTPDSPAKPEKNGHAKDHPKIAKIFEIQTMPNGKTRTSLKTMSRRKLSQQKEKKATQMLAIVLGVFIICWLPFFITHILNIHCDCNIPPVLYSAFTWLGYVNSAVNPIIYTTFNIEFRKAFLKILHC
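Agonism scored from kinetic calcium signal (1 read/sec, 180 s) following compound pin transfer, after a 10 s baseline. Cells: HEK293 Trex line expressing inducible D2 receptor coupled to calcium, dye-loaded after overnight culture at 30 C.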
D2 antagonist – antagonists of human D2 dopamine receptor; HEK293 TREx D2 cells, calcium flux, dopamine EC80; inhibition, % at 10 µM; AID 485344; P14416; 2% of 340,000 active; in the data active means inhibition above about 30%; inactive means below that, where a call was filed
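Inhibition of EC80 dopamine-driven calcium flux, recorded kinetically, defines activity here; cells are a tetracycline-induced HEK293 T-REx line expressing force-coupled D2.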
D2 PAM-1 – human D2 receptor positive allosteric modulation | P14416 | DiscoveRx D2 beta-arrestin cells, luminescence, 90 min; 100% = 57 uM dopamine signal | potentiation, % (concentration not given with the values) | 0.23% of 360,000 active | AID 624464; in the data active means potentiation above about 50%; inconclusive means mostly about 30% to 49%
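D2 cells co-treated with compound plus 50 nM dopamine (EC20) for 90 min at 37 deg C to detect potentiation. Beta-arrestin recruitment was read as enzyme-fragment luminescence after 1 h at ambient temperature. Full response was set by 57 uM dopamine.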
D2 ag-2 – human D2 receptor agonism in beta-arrestin assay; DiscoveRx PathHunter D2 beta-arrestin, luminescence, 90 min; 100% = 57 uM dopamine signal; activation, % (concentration not given with the values); 0.084% of 360,000 active; AID 624465; in the data active means activation above about 40%; inconclusive means between about 15% and that limit
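Agonist mode: compounds alone added to overnight-plated D2 PathHunter cells for 90 min at 37 C, with 57 uM final dopamine (EC100) defining full response. Beta-arrestin recruitment detected by chemiluminescent reagent, read after 1 h at ambient temperature.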
D2 PAM-2 – D2 dopamine receptor (human) potentiation; HEK293 T-REx D2, calcium flux, EC20 dopamine potentiation; 0.34% of 340,000 active; P14416; potentiation, % at 10 µM;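 active means potentiation over 3 SD above the plate norm, cut at about 30% in these data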
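Tetracycline-induced Hek293 Trex D2 cells, force-coupled to calcium, loaded with no-wash calcium dye. Compound added with 180 s kinetic read for agonism, then EC20 dopamine and a further 180 s read for potentiation.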
Each line names hits and unclear results; the compound was inactive in the other large screens; ! = not active in a repeat. A selection: hits, their analogues and other compounds. The true share with any hit is near 2.4%.

COc1ccc2cc(C#N)c(SCC(=O)N3CC(=O)Nc4ccccc43)nc2c1	none (no result: D2 ag-1, D2 antagonist)
C[C@H](NC(=O)N1CCn2c1nc1ccccc12)C(=O)NC1CC1	D2 antagonist 67.1
CC(C)CN1CCN(Cc2cccn2-c2ccccn2)CC1CCO (configuration not stated)	none
O=C(c1cc(-c2ccccc2)on1)N1CCN(c2ccccc2)CC1	none
O=CNC1CCCc2c1[nH]c1ccc(Cl)cc21 (configuration not stated)	D2 PAM-1 77.2
Cc1cccc(C)c1NC(=O)Cn1nnc(C(=O)Nc2c(C)cccc2C)c1N	none (no result: D2 antagonist, D2 PAM-1, D2 ag-2)
CN(CCOc1ccc(F)cc1)Cc1ccccc1	none
CCN(C(=O)C1CCN(S(=O)(=O)c2ccc3c(c2)oc(=O)n3C)CC1)c1cccc(C)c1	D2 antagonist 39
C=CCn1c(Sc2ccccc2)nc2c1c(=O)[nH]c(=O)n2C	none
CC(C)(C)c1ccc(C(=O)Nc2c3c(nn2C(C)(C)C)CS(=O)(=O)C3)cc1	none
CCCC(=O)N1CCC1(C)C(=O)NS(=O)(=O)c1cc2c(cc1C)CCCS2(=O)=O (configuration not stated)	none (no result: D2 ag-1, D2 antagonist, D2 PAM-2)
Cc1cc(OCCN2CCCCC2)nc2ccccc12	D2 antagonist 31
Cc1ccc2c(C)c(C(=O)N(Cc3ccc(N(C)C)cc3)Cc3ccco3)oc2c1C	none (no result: D2 antagonist, D2 PAM-1, D2 ag-2)
Cc1ccc(CN2CCN(Cc3ccc(C)s3)CC2CCO)cc1 (configuration not stated)	D2 antagonist 69
COc1ccc2[nH]c3c(c2c1)CCN1C(=O)N([C@@H](C)C(=O)NC2CC2)C(=O)[C@]31C	D2 ag-1 30
O=C1N/C(=C/c2cccs2)C(=O)N1Cc1ccccc1F	none
CSc1ccccc1NC(=O)Nc1ccc(Cl)cc1	D2 antagonist 31
COc1ccc(OCc2cc(/C=N\NC(=O)c3ccccc3)ccc2OC)cc1	none
COc1ccccc1CCNC(=O)C(=O)NCC(c1ccco1)S(=O)(=O)c1ccc(F)cc1 (configuration not stated)	none (no result: D2 antagonist, D2 PAM-1, D2 ag-2)
CCOc1cccc2sc(N(CCN(C)C)C(=O)/C=C/c3cccs3)nc12	D2 antagonist 66
O=C(Cc1noc2ccccc12)NNC(=S)Nc1ccccc1	none (no result: D2 ag-1, D2 antagonist, D2 PAM-2)
COc1cccc(CN2C(=O)c3ccccc3Sc3ccc(C(=O)N(C)Cc4ccccc4)cc32)c1	none (no result: D2 antagonist, D2 PAM-1, D2 ag-2)
Cc1ccc(C)c(N2CCN(Cc3nnnn3C3CCCCC3)CC2)c1	none
CC(C)(C)c1cc(C(=O)N/N=C/c2cc3c(cc2Br)OCO3)n[nH]1	D2 antagonist 49
CCc1nnc(NC(=O)CN2C(=O)/C(=C/c3cc(OC)c(OC)c(OC)c3)SC2=S)s1	D2 PAM-2 31
COc1ccc(-n2nc([N+](=O)[O-])c(=NCc3cccnc3)n2O)cc1	D2 PAM-1 inconclusive, D2 ag-2 inconclusive
CC(=O)Nc1ccc(N2Cc3ccccc3C2)cc1	D2 PAM-1 52
O=C(CCCN1CCC(O)(c2cccc(C(F)(F)F)c2)CC1)c1ccc(F)cc1	none
C=CCc1ccc(OCC(O)CN2CCN(c3ccccc3OC)CC2)c(OC)c1 (configuration not stated)	none
COc1ccc(CN2CCC(C(=O)N(C)CCc3ccc(OC)c(OC)c3)CC2)c(OC)c1	D2 PAM-2 31
Cc1cc(N2CCCCC2)nc(N)n1	D2 ag-1 69, D2 antagonist 60
Nc1nc(-c2ccc(Cl)cc2)cn1N	D2 antagonist 30.2
N#C/C(=C/c1ccc(-c2ccc(S(N)(=O)=O)cc2)o1)c1nc2ccccc2s1	D2 ag-1 115
CC(=O)c1c(C)oc2c1cc(O)c1ccccc12	none
COc1ccc(N2CCN(C(=O)CCS(=O)(=O)c3ccc(OC)cc3)CC2)cc1	D2 PAM-2 32
CC(=O)c1ccc(N2CCN(C(=O)CCCCn3c(=O)[nH]c4ccccc4c3=O)CC2)cc1	none (no result: D2 antagonist, D2 PAM-1, D2 ag-2)
c1ccc(OCCOCCN2CCc3ccccc3C2)cc1	D2 antagonist 65
O=C(Cc1ccccc1)NN1C(=O)/C(=C/c2ccccc2C(=O)O)SC1=S	D2 antagonist 30.7
COc1cc(OC)c(-c2c3cc(O)c(=O)cc-3oc3cc(O)c(O)cc23)cc1OC	D2 ag-1 148
COc1ccc(CC(=O)OCC(=O)Nc2ccc3[nH]c(=O)[nH]c3c2)cc1	D2 PAM-1 inconclusive
NC(=O)C1(N2CCCCC2)CCN(c2ccc3nnc(-c4ccccc4)n3n2)CC1	D2 ag-2 inconclusive, D2 PAM-2 31.8
Cc1sc(-c2cc3ccccc3oc2=O)nc1-c1ccc(Cl)cc1	none (no result: D2 antagonist, D2 PAM-1, D2 ag-2)
CCC(=O)Nc1ccc(C)cc1-c1nc2ccccc2n(CC(=O)c2ccc(C)cc2)c1=O	none (no result: D2 antagonist, D2 PAM-1, D2 ag-2)
Cc1ccc(NC(=O)CS(=O)CC(=O)N(CC(=O)NC2CCCC2)c2cc(C)ccc2C)cc1 (configuration not stated)	none (no result: D2 ag-1, D2 antagonist)
Cc1nc2nc[nH]n2c(=O)c1NC(=O)CC12CC3CC(CC(C3)C1)C2	D2 PAM-2 31!
COc1ccc(NC(c2ccccc2)c2ccncc2)cc1 (configuration not stated)	D2 antagonist 40.7
CN(CCCOc1ccccc1Br)Cc1ccccc1	D2 antagonist 39
Clc1ccc(OCCN2CCCCC2)cc1Cl	D2 antagonist 103
Cc1cc(-n2c(C)cc(C(=O)COc3ccccc3[N+](=O)[O-])c2C)no1	none (no result: D2 ag-1, D2 antagonist, D2 PAM-2)
COc1ccc(N2CCN(S(=O)(=O)c3ccc(OC)c(C(=O)N4CCCC4)c3)CC2)cc1	D2 antagonist 48
Cn1c(CSCc2ccc(Cl)c(Cl)c2)nnc1SCC(=O)Nc1nccs1	D2 PAM-1 70, D2 ag-2 inconclusive
COc1ccccc1CNC(=O)N[C@@H](Cc1ccccc1)C(=O)O	D2 antagonist 37
COc1ccc(C(=O)N2CC(=O)Nc3ccc(C)cc3C2c2ccc(F)cc2)c(OC)c1 (configuration not stated)	none (no result: D2 antagonist, D2 PAM-1, D2 ag-2)
CCn1cc(C(=O)NCCCN(C)c2ccccc2)c(=O)c2cc(S(=O)(=O)N(C)C)ccc21	D2 ag-1 43, D2 PAM-2 54
Cc1ccc(Nc2cc(C(=O)NC3CCCC3)c3ccccc3n2)cc1C	none (no result: D2 antagonist, D2 PAM-1, D2 ag-2)
CCCCC(=O)N(Cc1nc2sc(C)c(C)c2c(=O)[nH]1)C1CCCC1	none
O=C(N/N=C/c1cc2c(cc1Br)OCO2)c1cc2ccccc2o1	D2 antagonist 80
CC(=O)N1N=C(c2cccnc2)OC1c1ccc(C(C)C)cc1 (configuration not stated)	D2 antagonist 55
COc1ccc(CNC(=O)C(=O)NCC(c2cccs2)S(=O)(=O)c2cccs2)cc1 (configuration not stated)	none (no result: D2 antagonist, D2 PAM-1, D2 ag-2, D2 PAM-2)
Brc1ccc2nc(-c3ccco3)c(CC3CCCCC3)n2c1	none (no result: D2 ag-1, D2 antagonist, D2 PAM-2)
COc1cc(NC(=O)Cn2cnc(S(=O)(=O)N3CCOCC3)c2)cc(OC)c1OC	D2 antagonist 45.4
CCCCNS(=O)(=O)c1ccc(C)c(-c2nnc3c4ccccc4c(C)nn23)c1	none (no result: D2 antagonist, D2 PAM-1, D2 ag-2)
COc1ccc(S(=O)(=O)N2CCOC23CCN(C(=O)c2ccccc2Br)CC3)cc1	D2 PAM-2 70.8
COc1cc(C(=O)OCCn2c(=O)c3c(ncn3CCN(C)C)n(C)c2=O)cc(OC)c1OC	D2 antagonist 33.8
